{"source": "PubChem BioAssay AID1345085", "about": "(National Center for Advancing Translational Sciences (NCATS), 2018)", "note": "Records with an inconclusive call do not appear. Unmarked numbers belong to inactive results. The source made the active and inactive calls. Calls come from the whole dose curve; as a rule, active = well fitted cell-killing curve with a large enough effect; inconclusive = small, poorly fitted or top-dose-only effect, or effect the other way; inactive = no such curve, though single readings can be large or run the other way. % is set by controls: 0 for no effect and ±100 for the full control effect; potency is the fitted concentration of half-maximal effect."}
{"tested_on": "Es-2", "experiment": "Confirmatory qHTS for gynecologic anti-cancer compounds from libraries of approved drugs and bioactive compounds; note: nearly all actives have a fitted effect of over 55% in size", "settings": "gynecologic cancer cell panel viability, ATPlite luminescence, 48 h; series mostly up to 57.6 µM; activity change, negative = viability loss: at the top concentration", "procedure,_shortened": "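Cells (1,000/well) were plated, left 16 h at 37 C/5% CO2, then given compound at 11 concentrations (1:3) from 57.5 uM to 0.977 nM for 48 h. ATPlite luminescence after 15 min at room temperature gave IC50 values.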"}
{"smiles": "Fc1cc(-c2cccc3ncc(-c4cnn(C5CCNCC5)c4)nc23)cc(F)c1CN1CCOCC1", "Potency": "21.7 µM (active)"}
{"smiles": "CCc1c2c(nc3ccc(O)cc13)-c1cc3c(c(=O)n1C2)COC(=O)[C@]3(O)CC", "Potency": "0.0385 µM (active)"}
{"smiles": "Cc1cnc(Nc2ccc(CN3CCOCC3)cc2)nc1Nc1cccc(S(=O)(=O)NC(C)(C)C)c1", "Potency": "4.32 µM (active)"}
{"smiles": "CN1CCN(c2ccc(OC(F)(F)F)c(Nc3ncc4c(n3)-c3c(c(C(N)=O)nn3CCO)CC4)c2)CC1", "Potency": "0.217 µM (active)"}
{"smiles": "CC[C@@]1(O)C(=O)OCc2c1cc1n(c2=O)Cc2c-1nc1ccccc1c2/C=N/OC(C)(C)C", "Potency": "0.0153 µM (active)"}
{"smiles": "Cn1cnc2c(F)c(Nc3ccc(Br)cc3Cl)c(C(=O)NOCCO)cc21", "Potency": "6.85 µM (active)"}
{"smiles": "Cc1cc(SCc2sc(-c3ccc(C(F)(F)F)cc3)nc2C)ccc1OCC(=O)O", "activity change, negative = viability loss": "-3.41%"}
{"smiles": "CCN1CCN(Cc2ccc(-c3cc4c(NC(C)c5ccccc5)ncnc4[nH]3)cc2)CC1", "note": "(stereo unspecified)", "Potency": "27.3 µM (active)"}
{"smiles": "COc1ccc2c(c1OC)C(=O)O[C@@H]2[C@H]1c2c(cc3c(c2OC)OCO3)CCN1C", "activity change, negative = viability loss": "-1.17%"}
{"smiles": "Cn1cc(-c2[nH]c3cc(NC(=O)[C@H](N)C4CCCCC4)cc4c3c2C=NNC4=O)cn1", "Potency": "6.85 µM (active)"}
{"smiles": "CS(=O)(=O)c1ccc(C(=O)Nc2ccc(Cl)c(-c3ccccn3)c2)c(Cl)c1", "activity change, negative = viability loss": "5.55%"}
{"smiles": "S=c1nc[nH]c2nc[nH]c12", "Potency": "3.85 µM (active)"}
{"smiles": "Cc1nc(N)nc(N)c1-c1ccc(Cl)c(Cl)c1", "Potency": "1.37 µM (active)"}
{"smiles": "CC(C)C[C@H](NC(=O)[C@H](CCc1ccccc1)NC(=O)CN1CCOCC1)C(=O)N[C@@H](Cc1ccccc1)C(=O)N[C@@H](CC(C)C)C(=O)[C@@]1(C)CO1", "Potency": "3.06 µM (active)"}
{"smiles": "CC1=C(CO)C(=O)O[C@@H]([C@@H](C)[C@H]2CC[C@H]3[C@@H]4C[C@H]5O[C@]56[C@@H](O)C=CC(=O)[C@]6(C)[C@H]4CC[C@]23C)C1", "Potency": "2.66 µM (active)"}
{"smiles": "O=c1[nH]c(=O)n([C@H]2C[C@H](O)[C@@H](CO)O2)cc1Br", "activity change, negative = viability loss": "5.77%"}
{"smiles": "NS(=O)(=O)c1ccc(Nc2nc(OCC3CCCCC3)c3[nH]cnc3n2)cc1", "activity change, negative = viability loss": "-17.6%"}
{"smiles": "Cc1ccc(C(=O)N(CCCN)C(c2nc3cc(Cl)ccc3c(=O)n2Cc2ccccc2)C(C)C)cc1", "note": "(stereo unspecified)", "Potency": "3.85 µM (active)"}
{"smiles": "CNC(=O)c1ccccc1Sc1ccc2c(/C=C/c3ccccn3)n[nH]c2c1", "Potency": "19.3 µM (active)"}
{"smiles": "COc1cc(-c2nn(C3CCC(N4CCN(C(C)=O)CC4)CC3)c3ncnc(N)c23)ccc1NC(=O)c1cc2ccccc2n1C", "note": "(stereo unspecified)", "Potency": "30.6 µM (active)"}
{"smiles": "CN(C)C/C=C/C(=O)Nc1cc2c(Nc3ccc(F)c(Cl)c3)ncnc2cc1OC1CCOC1", "note": "(stereo unspecified)", "Potency": "15.3 µM (active)"}
{"smiles": "Nc1ncnc2c1ncn2[C@@H]1O[C@H](CO)C[C@H]1O", "activity change, negative = viability loss": "0.037%"}
{"smiles": "CN(C)CC/C=C1\\c2ccccc2COc2ccccc21", "activity change, negative = viability loss": "14.1%"}
{"smiles": "N#CC1(c2cccc(C(=O)Nc3cc(Oc4ccc5nc(NC(=O)C6CC6)sc5n4)ccc3F)c2Cl)CC1", "Potency": "5.44 µM (active)"}
{"smiles": "CC(C)Oc1ccc2c(=O)c(-c3ccccc3)coc2c1", "Potency": "9.68 µM (active)"}
{"smiles": "Cc1nc(N)ncc1-c1nc(N2CCOCC2)c2sc(C(C)(C)O)cc2n1", "activity change, negative = viability loss": "-16.4%"}
{"smiles": "Cc1cc(CN2CCN(c3c(Br)cnc4nc(-c5ccc(N6CCN(C)CC6)cc5)[nH]c34)CC2)no1", "Potency": "7.69 µM (active)"}
{"smiles": "Cn1cc(-c2ccc3ncc(Cc4ccc5ncccc5c4)n3n2)cn1", "activity change, negative = viability loss": "0.637%"}
{"smiles": "CCS(=O)(=O)c1cccc(-c2cc(C(=O)NC3CCN(C)CC3)c(C)c3[nH]c4ncc(C)cc4c23)c1", "Potency": "5.99 µM (active)"}
{"smiles": "COc1cc2c(NC3CCN(C(C)C)CC3)nc(C3CCCCC3)nc2cc1OCCCN1CCCC1", "Potency": "12.2 µM (active)"}
{"smiles": "C[C@]12CCC(=O)C=C1CC[C@@H]1[C@@H]2[C@@H](O)C[C@@]2(C)[C@H]1CC[C@]2(O)C(=O)CO", "activity change, negative = viability loss": "-15.4%"}
{"smiles": "C[C@]12CCC(=O)C=C1[C@@H]1C[C@@H]1[C@H]1[C@@H]3[C@@H]4C[C@@H]4[C@@]4(CCC(=O)O4)[C@@]3(C)CC[C@@H]12", "activity change, negative = viability loss": "-1.03%"}
{"smiles": "CCN(CC)CCCC(C)Nc1ccnc2cc(Cl)ccc12", "note": "(stereo unspecified)", "activity change, negative = viability loss": "-3.69% [at 19.5 µM]"}
{"smiles": "CC(C)n1nc(-c2cc3cc(O)ccc3[nH]2)c2c(N)ncnc21", "Potency": "4.85 µM (active)"}
{"smiles": "C[C@@H](Oc1cc(-c2cnn(C3CCNCC3)c2)cnc1N)c1c(Cl)ccc(F)c1Cl", "Potency": "15.3 µM (active)"}
{"smiles": "COc1cccc2c1C(=O)c1c(O)c3c(c(O)c1C2=O)C[C@@](O)(C(=O)CO)C[C@@H]3O[C@H]1C[C@H](N)[C@H](O)[C@H](C)O1", "Potency": "1.72 µM (active)"}
